Screening results from PubChem BioAssay.
Most compounds without a hit are left out; they make up all but 6% or so of the library.
D1 PAM – potentiators of human D1 dopamine receptor. P21728. HEK293 TREx D1 cells, calcium flux, dopamine EC20 potentiation. potentiation, % at 10 µM. hit rate 0.036% among 360,000; in the data active = potentiation above about 30%; also: 0% is about no effect
D1 ag – agonists of human D1 dopamine receptor; P21728; hit rate 1% among 360,000; HEK293 T-REx D1 cells, calcium flux, agonist mode; AID 504660; activation, % at 2 µM; in the data active = activation above about 30%; also: 0% is about no effect
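Tetracycline-induced HEK293 TREx D1 cells, force-coupled to calcium signalling, were dye-loaded with a no-wash calcium kit. Compound was pin-added after a 10 s baseline. Fluorescence was read kinetically at 1 cycle/s for 180 s, with calcium rises flagged as agonism.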
DRD3 agonist – agonists of human D3 dopamine receptor; AID 652048; D3R DiscoveRx beta-arrestin cells, luminescence, 90 min; P35462; hit rate 0.58% among 410,000; max activation, %; in the data active = max activation above about 30%; also: 0% is about no effect
Target sequence (P35462 whole entry, looked up): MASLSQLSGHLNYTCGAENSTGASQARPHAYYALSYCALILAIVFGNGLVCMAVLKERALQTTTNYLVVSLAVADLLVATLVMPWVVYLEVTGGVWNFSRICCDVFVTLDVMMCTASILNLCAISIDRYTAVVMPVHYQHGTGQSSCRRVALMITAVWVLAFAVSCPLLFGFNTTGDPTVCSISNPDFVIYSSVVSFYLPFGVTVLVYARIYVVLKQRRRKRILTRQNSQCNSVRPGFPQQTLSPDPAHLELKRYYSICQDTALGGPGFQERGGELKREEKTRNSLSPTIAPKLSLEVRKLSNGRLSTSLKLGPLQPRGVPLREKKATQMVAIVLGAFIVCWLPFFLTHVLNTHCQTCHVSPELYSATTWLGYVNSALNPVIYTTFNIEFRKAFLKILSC
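Agonist mode: compounds and dopamine controls were applied to plated cells for 90 min at 37 degrees C after an overnight attachment at 1500 cells/well. Luminescent read-out followed 30 - 60 minutes at room temperature with DiscoveRx detection reagent.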
Chronic BCR inh – inhibitors of chronic active B-cell receptor signaling; ABC-DLBCL IkBa-CBG/CBR reporter, luminescence ratio, 4 h; Potency, µM (top dose mostly 46.1 µM), for inactives: at the highest dose activity change, negative = inhibition, usual class: inhibitors; hit rate 0.05% among 340,000; active = well fitted inhibition curve with a large enough effect in the signal ratio, with a control signal flat, not every such curve was filed as active; inconclusive = small, poorly fitted or top-dose-only effect, or effect the other way, or a change in a side signal; the % refers to the signal ratio;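 also: potency is read from the fitted curve at half-maximal effect; plate controls were basal doxycycline-induced cells for no effect and cells given 10 µM MG132 for full effect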
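Compounds up to 46 uM were incubated four hours with TMD8 cells whose green CBG68 luciferase is fused to IkappaBalpha; red CBR luminescence normalised the signal, and concentration-effect curves were fitted to fusion, red and ratio data.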
D1 antag – blocks dopamine activation of the human D1 receptor; hit rate 3.2% among 360,000; activity change, negative = inhibition, % at 10 µM; HEK293 TREx D1 cells, calcium flux, dopamine EC80; stronger effect = lower value; in the data active = activity change below about -30%; also: % is scaled to controls: 0 for no effect and ±100 for the full control effect
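Kinetic fluorescence of a calcium dye serves as the read-out. D1-expressing Hek293 Trex cells, induced overnight at 30 C, are exposed to compound for 180 s before an EC80 dopamine addition, then read 180 s further.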
DRD3 antagonist – D3 dopamine receptor (human) antagonism; P35462; D3R cells, DiscoveRx beta-arrestin luminescence, antagonist mode; stronger effect = lower value; max response, negative = inhibition, %; hit rate 2.5% among 360,000; AID 652054; in the data active = max response below about -50%; inconclusive = no clear call, values can overlap the other calls; also: % is scaled to controls: 0 for no effect and ±100 for the full control effect
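Cells expressing the human receptor were seeded at 1500 cells/well, incubated overnight at 37 degrees C in 5% CO2, then exposed to library compounds with dopamine controls for 90 minutes at 37 degrees C before luminescent detection.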
The depositor's hits bear a star; ! = not confirmed by another sample.

Results for Cn1ncc2c(NCc3cccc(Cl)c3)ncnc21 ?
D1 PAM: -2; D1 ag: 2; DRD3 agonist: -7; Chronic BCR inh: inconclusive; D1 antag: -38*

How did CCN(CC)C(=O)COc1ccc(/C(C)=N/NC(=O)c2ccccc2O)cc1 do in these assays?
D1 PAM: -4; D1 ag: 2; DRD3 agonist: 2; Chronic BCR inh: inconclusive; D1 antag: -51*; DRD3 antagonist: -5

Results for CCOC(=O)CNS(=O)(=O)c1cc(-c2nn(C)c(=O)c3ccccc23)ccc1C ?
DRD3 agonist: 4; Chronic BCR inh: inconclusive; DRD3 antagonist: 2

What do the screens show for `Cc1ccc(CNC(=O)c2ccc(N3CCCC3)c(NC(=O)Nc3ccc(C)cc3)c2)cc1`?
D1 PAM: 1; D1 ag: -2; DRD3 agonist: 1; D1 antag: 4

How did CN(C)S(=O)(=O)c1ccc(S(=O)(=O)N2CCN(CCC#N)CC2)cc1 do in these assays?
D1 PAM: -4; D1 ag: -1; DRD3 agonist: -8; Chronic BCR inh: -1%; D1 antag: -33*; DRD3 antagonist: 0

How did CCOC(=O)C1CCCN(Cc2cc(Br)c(OC)cc2OC)C1 (configuration not stated) do in these assays?
D1 PAM: -4; D1 ag: 1; DRD3 agonist: -33; Chronic BCR inh: 6%; D1 antag: 0; DRD3 antagonist: inconclusive

How did CCOC(=O)C1=C(O)/C(=C\c2ccc(OC)c(OC)c2)N=C1C do in these assays?
D1 PAM: -7; D1 ag: 0; DRD3 agonist: -1; Chronic BCR inh: -5%; D1 antag: 6; DRD3 antagonist: -15

What do the screens show for `Cc1cc(Br)cn2c(Cc3ccccc3)c(-c3ccc(Cl)cc3)nc12`?
DRD3 agonist: -6; DRD3 antagonist: -19

How did Cc1ccc(N=CC2=C(O)CC(c3ccco3)CC2=O)cc1 (configuration not stated) do in these assays?
D1 PAM: 3; D1 ag: 3; DRD3 agonist: -2; Chronic BCR inh: inconclusive; D1 antag: -38*; DRD3 antagonist: 14

How did CCCc1ccc(OCC(O)CN2CCN(c3ccccn3)CC2)cc1 (configuration not stated) do in these assays?
D1 PAM: 6; D1 ag: 6; DRD3 agonist: 62*; Chronic BCR inh: -2%; D1 antag: 15; DRD3 antagonist: -17

What do the screens show for `Cc1nc(SCC(=O)N2CCN(c3ccccc3)CC2)c2oc3ccccc3c2n1`?
D1 PAM: 7; D1 ag: 1; DRD3 agonist: 42*; Chronic BCR inh: inconclusive; D1 antag: 6; DRD3 antagonist: 118

Results for O=C(/C=C/c1ccccc1)N1CCN(CCN2C(=O)c3cccc4cccc(c34)C2=O)CC1 ?
D1 PAM: -4; D1 ag: -1; DRD3 agonist: -16; Chronic BCR inh: inconclusive; D1 antag: -13; DRD3 antagonist: -96*

How did CCn1c(SCc2ccc(Cl)cc2Cl)nc2nc3c(cc2c1=O)CCCC3 do in these assays?
D1 PAM: 1; D1 ag: 1; DRD3 agonist: 3; Chronic BCR inh: 6%; D1 antag: -43*; DRD3 antagonist: 16

How did O=C(O)C1CCN(c2ccc(S(=O)(=O)N3CCCCC3)cc2[N+](=O)[O-])CC1 do in these assays?
D1 PAM: -4; D1 ag: 3; DRD3 agonist: -4; Chronic BCR inh: -1%; D1 antag: 5; DRD3 antagonist: -12

How did Cc1cc(C)nc(NC(=O)c2ccc([N+](=O)[O-])c(C)c2)n1 do in these assays?
D1 PAM: -5; D1 ag: 3; DRD3 agonist: 2; Chronic BCR inh: -2%; D1 antag: 4; DRD3 antagonist: 10

How did CCC(=O)N1c2ccccc2CC1C(=O)NCCc1ccc(SC)cc1 (configuration not stated) do in these assays?
D1 PAM: 1; D1 ag: 0; DRD3 agonist: -23; D1 antag: 4

How did S=C(NCCN1CCOCC1)N/N=C/c1ccccc1 do in these assays?
D1 PAM: 0; D1 ag: 1; DRD3 agonist: 4; Chronic BCR inh: 4%; D1 antag: 3; DRD3 antagonist: 18

Results for O=C1CCCc2[nH]c(=O)c(-c3nc(-c4cccc([N+](=O)[O-])c4)cs3)cc21 ?
D1 PAM: -2; D1 ag: -1; DRD3 agonist: -1; D1 antag: -22

How did O=C(CCc1ccc(O)c(O)c1)N/N=C/c1ccc2c(c1)OCO2 do in these assays?
D1 PAM: -6; D1 ag: 10; DRD3 agonist: 76*; Chronic BCR inh: inconclusive; D1 antag: -10; DRD3 antagonist: -7

Results for CC1CCCN(CCCNS(=O)(=O)c2cc(Br)cc3c2N(C(=O)C2CC2)CC3)C1 (configuration not stated) ?
D1 PAM: -6; D1 ag: 0; DRD3 agonist: -20; Chronic BCR inh: 2%; D1 antag: 6; DRD3 antagonist: 6

What do the screens show for `CCCCC1CC(CSc2ncn[nH]2)OC1=O` (configuration not stated)?
D1 PAM: 1; D1 ag: 0; DRD3 agonist: 1; Chronic BCR inh: 0%; D1 antag: -36*; DRD3 antagonist: 12

What do the screens show for `Cc1ccc(CC(=O)N2CCN(c3ccc([N+](=O)[O-])cc3)CC2)cc1`?
D1 PAM: -8; D1 ag: 10; DRD3 agonist: 17; Chronic BCR inh: -5%; D1 antag: -42*; DRD3 antagonist: 15

Results for OCCNc1nc(-c2ccccc2)nc2ccccc12 ?
D1 PAM: -8; D1 ag: 4; DRD3 agonist: -2; Chronic BCR inh: 11%; D1 antag: -35*; DRD3 antagonist: 1

Results for CCN1C(=O)[C@H]2[C@@H](c3ccc(-c4ccccc4)c(OC)c3)N[C@@](CC(C)C)(C(=O)OC)[C@H]2C1=O ?
DRD3 agonist: -31; Chronic BCR inh: 1%; DRD3 antagonist: -51*

How did CCN1CCN(C(=O)c2ccccc2N(Cc2ccccc2)S(=O)(=O)c2ccc(C)cc2)CC1 do in these assays?
D1 PAM: 4; D1 ag: 8; DRD3 agonist: -3; Chronic BCR inh: 12%; D1 antag: 16; DRD3 antagonist: -52*

Results for CCCN1C2CCCC1CC(NC(=O)c1ccc(F)cc1)C2 (configuration not stated) ?
D1 PAM: -3; D1 ag: 1; DRD3 agonist: -2; Chronic BCR inh: 0%; D1 antag: -12; DRD3 antagonist: 21
